For part of these data: Entries with a potency or affinity are not part of this list.
How the values were obtained:
Parameters in all cases: scale not given: direction of the effect not stated beside the values
[1] = target: Protein translocase subunit SecA (Escherichia coli (strain K12)) (UniProt P10408); assay: Assay to Identify E. coli SecA ATPase Inhibitors; format: functional; details: 30 µM
[2] = target: T1, Ubiquitin-activating enzyme e1, putative (Leishmania donovani (strain BPK282A1)) (UniProt E9BSI1); assay: Leishmania donovani Ubiquitin Activating Enzyme (LdE1); format: functional; details: 30 µM
T1 sequence (whole entry): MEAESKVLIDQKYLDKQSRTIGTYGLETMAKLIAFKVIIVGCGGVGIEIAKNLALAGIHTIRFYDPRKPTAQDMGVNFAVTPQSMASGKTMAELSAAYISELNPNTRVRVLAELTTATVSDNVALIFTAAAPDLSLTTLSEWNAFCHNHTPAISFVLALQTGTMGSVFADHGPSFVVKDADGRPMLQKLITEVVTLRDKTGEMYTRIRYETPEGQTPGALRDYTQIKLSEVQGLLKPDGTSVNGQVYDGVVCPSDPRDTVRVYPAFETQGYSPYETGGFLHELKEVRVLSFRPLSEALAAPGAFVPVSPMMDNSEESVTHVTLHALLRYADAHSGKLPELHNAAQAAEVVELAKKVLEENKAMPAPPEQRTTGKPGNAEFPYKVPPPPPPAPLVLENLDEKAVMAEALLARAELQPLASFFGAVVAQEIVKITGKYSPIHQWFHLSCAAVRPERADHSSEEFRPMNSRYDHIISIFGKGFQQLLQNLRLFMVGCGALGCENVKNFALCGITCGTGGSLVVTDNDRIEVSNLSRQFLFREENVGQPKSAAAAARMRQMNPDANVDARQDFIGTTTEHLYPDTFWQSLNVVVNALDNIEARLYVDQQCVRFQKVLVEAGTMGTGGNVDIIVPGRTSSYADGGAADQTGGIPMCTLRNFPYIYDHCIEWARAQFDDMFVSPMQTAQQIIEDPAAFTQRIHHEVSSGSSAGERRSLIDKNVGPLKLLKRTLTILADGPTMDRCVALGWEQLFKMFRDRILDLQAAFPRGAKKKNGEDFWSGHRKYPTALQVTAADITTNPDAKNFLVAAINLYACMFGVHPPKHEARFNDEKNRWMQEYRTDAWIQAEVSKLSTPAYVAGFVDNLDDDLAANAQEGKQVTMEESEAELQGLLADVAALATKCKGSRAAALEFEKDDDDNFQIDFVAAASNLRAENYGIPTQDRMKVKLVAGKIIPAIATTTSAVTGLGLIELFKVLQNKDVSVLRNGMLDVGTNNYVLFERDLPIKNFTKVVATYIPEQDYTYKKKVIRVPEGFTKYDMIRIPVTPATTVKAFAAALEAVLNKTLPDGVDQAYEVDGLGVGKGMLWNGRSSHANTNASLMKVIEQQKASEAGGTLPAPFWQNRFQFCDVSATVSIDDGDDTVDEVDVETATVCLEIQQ

[3] = target: AMP-activated protein kinase, AMPK (Homo sapiens) (UniProt P54646+O43741+P54619+Q9UGJ0+Q9Y478+Q13131+Q9UGI9); assay: AMP-dependent Kinase enzyme assay. An in vitro enzyme assay that detects ADP turnover that is directly proportional to AMPK activity. This uses naive AMPK that is activated during the assay with MK-8722; format: functional; details: 30 µM
[4] = target: Sialic acid-binding Ig-like lectin 9 (Homo sapiens) (UniProt Q9Y336); assay: Hs-Siglec9 ALPHAscreen SOP 20170721; details: 10 µM
[5] = tested on: Trypanosoma cruzi; assay: Trypanosoma cruzi phosphomannomutase and mannose-1-phosphate guanylyltransferase assay; format: functional; details: 10 µM
[6] = target: T2, Arginase-2, mitochondrial (Homo sapiens) (UniProt P78540); assay: in vitro enzyme assay to detect the production of urea directly proportional to the activity of Arginase II; format: functional; details: 33.3 µM; note: in the data most compounds retested in dose-response had high values
T2 sequence (whole entry): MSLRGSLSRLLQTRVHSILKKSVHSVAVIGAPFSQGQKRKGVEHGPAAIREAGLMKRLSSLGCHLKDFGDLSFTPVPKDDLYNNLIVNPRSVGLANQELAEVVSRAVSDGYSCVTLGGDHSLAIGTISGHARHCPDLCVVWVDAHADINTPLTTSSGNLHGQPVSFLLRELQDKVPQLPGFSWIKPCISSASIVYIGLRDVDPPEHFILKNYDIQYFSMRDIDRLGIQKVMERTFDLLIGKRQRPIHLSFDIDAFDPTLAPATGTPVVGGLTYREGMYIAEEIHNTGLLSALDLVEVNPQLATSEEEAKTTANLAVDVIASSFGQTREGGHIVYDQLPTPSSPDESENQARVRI

[7] = target: T3, Proteasome subunit beta (Trypanosoma cruzi) (UniProt O96673); assay: Trypanosoma cruzi proteasome chymotrypsin-like activity (TcProtChymo) assay.; note: in the data most compounds retested in dose-response had high values; format: functional; details: 9.37 µM
T3 sequence (whole entry): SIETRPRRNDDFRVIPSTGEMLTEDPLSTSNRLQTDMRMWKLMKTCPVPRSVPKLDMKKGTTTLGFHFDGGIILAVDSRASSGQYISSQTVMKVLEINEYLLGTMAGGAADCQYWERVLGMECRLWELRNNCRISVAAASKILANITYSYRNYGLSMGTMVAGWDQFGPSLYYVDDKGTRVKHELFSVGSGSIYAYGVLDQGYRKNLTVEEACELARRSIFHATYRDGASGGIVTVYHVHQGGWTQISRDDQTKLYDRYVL

[8] = species on record: Homo sapiens; assay: To identify inhibition of the IFN signalling (Jak-Stat) pathway via expression of an eGFP reporter gene under the control of an IFN-stimulated response element (ISRE) containing MxA promoter.; format: functional; details: 30 µM
[9] = target: T4, Tyrosyl-tRNA synthetase, putative (Trypanosoma cruzi (strain CL Brener)) (UniProt Q4DSP6); assay: Trypanosoma cruzi tyrosyl tRNA synthetase (TcYRS) _High Tyrosine SOP; format: functional; details: 30 µM; note: in the data most compounds retested in dose-response had high values
T4 sequence (whole entry): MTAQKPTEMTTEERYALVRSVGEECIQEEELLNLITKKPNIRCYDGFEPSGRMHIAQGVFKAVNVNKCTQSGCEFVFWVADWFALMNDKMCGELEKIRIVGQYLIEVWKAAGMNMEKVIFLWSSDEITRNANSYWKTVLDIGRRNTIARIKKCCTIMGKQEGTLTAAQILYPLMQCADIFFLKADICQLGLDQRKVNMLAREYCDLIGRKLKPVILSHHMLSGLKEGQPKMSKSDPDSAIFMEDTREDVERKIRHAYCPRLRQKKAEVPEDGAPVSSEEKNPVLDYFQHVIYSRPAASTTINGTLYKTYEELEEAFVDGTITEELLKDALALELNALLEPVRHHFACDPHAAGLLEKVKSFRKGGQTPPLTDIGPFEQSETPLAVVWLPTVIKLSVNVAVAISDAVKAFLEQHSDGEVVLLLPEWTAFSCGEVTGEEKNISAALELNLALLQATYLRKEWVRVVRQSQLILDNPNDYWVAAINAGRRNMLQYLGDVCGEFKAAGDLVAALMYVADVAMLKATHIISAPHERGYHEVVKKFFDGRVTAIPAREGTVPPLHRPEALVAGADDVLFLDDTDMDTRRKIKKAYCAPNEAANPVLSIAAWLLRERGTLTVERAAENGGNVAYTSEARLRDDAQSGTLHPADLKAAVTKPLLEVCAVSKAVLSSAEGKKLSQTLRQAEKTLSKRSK

[10] = target: T4, Tyrosyl-tRNA synthetase, putative (Trypanosoma cruzi (strain CL Brener)); assay: Trypanosoma cruzi tyrosyl tRNA synthetase (TcYRS) SOP; format: functional; details: 30 µM
[11] = target: Chromo domain-containing protein 1 (Saccharomyces cerevisiae (strain ATCC 204508 / S288c) (Baker's yeast)) (UniProt P32657); assay: ScCHD-1 Enzyme Inhibition Assay; format: functional; details: 30 µM; note: in the data most compounds retested in dose-response had high values
Sequence of Chromo domain-containing protein 1 (Saccharomyces cerevisiae (strain ATCC 204508 / S288c) (Baker's yeast)) (P32657 whole entry, the tested form may be a part): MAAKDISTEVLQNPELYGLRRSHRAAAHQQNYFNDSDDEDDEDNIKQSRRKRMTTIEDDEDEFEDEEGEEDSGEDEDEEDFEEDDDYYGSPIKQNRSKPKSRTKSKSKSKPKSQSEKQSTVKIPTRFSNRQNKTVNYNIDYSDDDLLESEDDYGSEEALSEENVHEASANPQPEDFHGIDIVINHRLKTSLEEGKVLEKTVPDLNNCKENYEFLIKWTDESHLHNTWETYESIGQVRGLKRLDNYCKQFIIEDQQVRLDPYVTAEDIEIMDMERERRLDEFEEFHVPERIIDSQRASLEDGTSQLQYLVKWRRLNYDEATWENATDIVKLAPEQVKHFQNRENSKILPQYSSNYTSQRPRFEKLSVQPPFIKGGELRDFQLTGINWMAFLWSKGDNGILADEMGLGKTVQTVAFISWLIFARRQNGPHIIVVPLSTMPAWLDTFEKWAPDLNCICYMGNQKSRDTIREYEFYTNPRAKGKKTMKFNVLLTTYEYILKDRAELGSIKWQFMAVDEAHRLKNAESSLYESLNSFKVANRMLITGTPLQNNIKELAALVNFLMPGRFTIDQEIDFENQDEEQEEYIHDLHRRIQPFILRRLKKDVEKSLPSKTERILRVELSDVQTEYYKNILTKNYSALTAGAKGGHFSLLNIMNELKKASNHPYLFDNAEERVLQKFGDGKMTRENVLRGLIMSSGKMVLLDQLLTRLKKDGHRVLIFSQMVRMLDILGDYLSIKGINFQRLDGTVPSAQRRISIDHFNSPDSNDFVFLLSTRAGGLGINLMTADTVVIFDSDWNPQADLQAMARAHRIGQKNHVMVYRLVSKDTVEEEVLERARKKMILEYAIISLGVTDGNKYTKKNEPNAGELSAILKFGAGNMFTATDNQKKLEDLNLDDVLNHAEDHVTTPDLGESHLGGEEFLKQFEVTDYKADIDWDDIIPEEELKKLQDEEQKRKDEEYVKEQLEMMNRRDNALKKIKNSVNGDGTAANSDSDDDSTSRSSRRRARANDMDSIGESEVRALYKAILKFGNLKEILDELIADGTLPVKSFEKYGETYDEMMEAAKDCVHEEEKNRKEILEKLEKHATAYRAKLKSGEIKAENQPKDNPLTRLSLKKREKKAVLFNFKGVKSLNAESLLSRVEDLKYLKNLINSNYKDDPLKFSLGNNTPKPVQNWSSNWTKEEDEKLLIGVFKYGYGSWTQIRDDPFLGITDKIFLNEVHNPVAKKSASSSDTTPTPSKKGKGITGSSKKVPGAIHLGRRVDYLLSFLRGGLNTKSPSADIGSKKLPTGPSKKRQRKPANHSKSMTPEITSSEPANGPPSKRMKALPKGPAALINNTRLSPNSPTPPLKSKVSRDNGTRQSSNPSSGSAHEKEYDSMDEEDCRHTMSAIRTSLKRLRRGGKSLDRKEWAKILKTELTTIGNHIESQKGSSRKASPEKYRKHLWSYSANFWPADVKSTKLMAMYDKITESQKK

Sequence of Sialic acid-binding Ig-like lectin 9 (Homo sapiens) (Q9Y336 whole entry): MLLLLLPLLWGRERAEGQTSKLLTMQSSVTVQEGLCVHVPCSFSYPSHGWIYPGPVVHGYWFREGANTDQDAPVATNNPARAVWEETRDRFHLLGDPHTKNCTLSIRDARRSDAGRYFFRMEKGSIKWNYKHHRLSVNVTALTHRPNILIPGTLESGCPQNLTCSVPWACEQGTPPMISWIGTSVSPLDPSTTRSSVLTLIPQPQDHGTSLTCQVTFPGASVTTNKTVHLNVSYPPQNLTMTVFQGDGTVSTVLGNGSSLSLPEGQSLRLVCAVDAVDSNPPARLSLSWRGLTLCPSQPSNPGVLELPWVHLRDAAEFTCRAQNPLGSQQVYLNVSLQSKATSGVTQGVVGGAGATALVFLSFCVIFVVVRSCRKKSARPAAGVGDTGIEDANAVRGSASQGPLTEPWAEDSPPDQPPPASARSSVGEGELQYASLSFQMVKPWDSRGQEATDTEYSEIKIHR
Sequence of Protein translocase subunit SecA (Escherichia coli (strain K12)) (P10408 whole entry): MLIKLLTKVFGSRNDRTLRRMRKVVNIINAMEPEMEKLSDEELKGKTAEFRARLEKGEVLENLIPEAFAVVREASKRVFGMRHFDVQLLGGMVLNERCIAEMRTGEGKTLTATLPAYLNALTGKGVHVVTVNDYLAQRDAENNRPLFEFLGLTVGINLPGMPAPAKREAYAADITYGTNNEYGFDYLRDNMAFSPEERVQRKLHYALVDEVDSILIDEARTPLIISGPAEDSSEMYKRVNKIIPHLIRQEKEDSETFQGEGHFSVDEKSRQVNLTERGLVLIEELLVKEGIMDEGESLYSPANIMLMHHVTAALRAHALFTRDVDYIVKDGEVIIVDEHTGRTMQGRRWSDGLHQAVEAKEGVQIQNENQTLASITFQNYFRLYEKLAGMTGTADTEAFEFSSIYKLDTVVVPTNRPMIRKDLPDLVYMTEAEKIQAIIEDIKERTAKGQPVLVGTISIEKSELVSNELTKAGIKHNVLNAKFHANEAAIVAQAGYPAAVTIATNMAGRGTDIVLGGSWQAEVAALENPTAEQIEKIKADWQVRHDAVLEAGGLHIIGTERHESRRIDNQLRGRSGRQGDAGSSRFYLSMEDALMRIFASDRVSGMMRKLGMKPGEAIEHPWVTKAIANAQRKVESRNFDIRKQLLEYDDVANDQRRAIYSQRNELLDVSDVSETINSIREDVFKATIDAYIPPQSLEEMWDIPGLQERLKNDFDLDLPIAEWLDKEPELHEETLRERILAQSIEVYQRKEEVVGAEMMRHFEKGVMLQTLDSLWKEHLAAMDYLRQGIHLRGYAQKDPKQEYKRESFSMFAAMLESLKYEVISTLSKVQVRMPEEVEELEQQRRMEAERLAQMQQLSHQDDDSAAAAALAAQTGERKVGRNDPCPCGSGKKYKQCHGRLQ

SMILES | Percent Effect [1] | Percent Effect [2] | Percent Effect [3] | Percent Effect [4] | Percent Effect [5] | Percent Effect [6] | Percent Effect [7] | Percent Effect [8] | Percent Effect [9] | Percent Effect [10] | Percent Effect [11]
O=c1ccc(-c2ccccc2F)nn1CCN1CCCS1(=O)=O | -6.51% | 13.5% | -4.96% | 22.3% | 6.16% | 3.72% | 1.29% | -2.29% | 1.07% | 8.64% | -10.9%
CC(OCC1CC1)C(=O)N1CCCN(Cc2nccn2C)CC1 (stereo unspecified) | 0.276% | 13.9% | -2.47% | -3.62% | -5.64% | 1.07% | 19.4% | 10.6% | 3.12% | 7.59% | -24.1%
CNC(=O)C1Cn2ccnc2C2(CCN(CCF)CC2)O1 (stereo unspecified) | -1.42% | 5.2% | 2.6% | -5.27% | -8.97% | 0.645% | 13.1% | 15.2% | 3.17% | 3.85% | -5.68%
O=C(CCNCC(F)(F)F)N1CCC(Nc2cccnn2)CC1 | 2.07% | 28.9% | 4.48% | -13.6% | 5.13% | 4.68% | 8.88% | 12.2% | 4.43% | 23.5% | -14.7%
O=C(NCCC(=O)N1CCCC1)c1nn(-c2ccccc2F)cc1O | -10.5% | 10.8% | -8.26% | 24.5% | 8.82% | -0.554% | 8.08% | 17.9% | 5.94% | 15.8% | -11.4%
CS(=O)(=O)NC[C@]12COC[C@H]1CN(C(=O)c1ccccc1)C2 | -1.33% | -52% | -0.526% | 9.67% | -4.63% | 0.645% | -1.22% | 11.1% | -79.4% | -147% | -6.34%
CC(=O)N1CCCC1c1nccnc1Nc1cccc(C)n1 (stereo unspecified) | -1.59% | -5.33% | 11.9% | 5.31% | -1.57% | 0.699% | 1.15% | -9.62% | -1.06% | 1.28% | 4.34%
Cc1cnn(C2CN(CC(=O)Nc3cccnc3)C2)c1 | -4.23% | 7.89% | -7.32% | -2.24% | -8.68% | 2.52% | -0.254% | -0.514% | -4.43% | 3.7% | 3.7%
CCC1=N[C@@]2(CC[C@@H]3CN(Cc4ccc(Cl)cc4)C[C@@H]32)C(=O)N1 | -2.1% | 2.7% | 2.16% | -3.03% | -7.72% | -0.955% | 20.3% | 3.29% | 2.16% | 2.56% | 0.0576%
O=C(c1cccc(CNCC2CNc3ccnn3C2)c1)N1CCCC1 (stereo unspecified) | -3.44% | 8.86% | -18.1% | -4.78% | 4.41% | -4.09% | 18.4% | 6.92% | 8.33% | 10.1% | -18.2%
Cc1ccc(C)c(OC2CCN(C(=O)c3ccc(O)nc3)CC2)c1 | -1.92% | 15.8% | -2.4% | 7.02% | 3.76% | 0.383% | 17.5% | 10.8% | 8.33% | 21.9% | -11.2%
CC(=O)N1CCCN(C(=O)NCc2cc[nH]n2)CC1 | -8.38% | 13.2% | -10.6% | 1.18% | 11.1% | 1.08% | 14.6% | 1% | 11.3% | 23.5% | -8.49%
COc1ccc(NC(=O)CCC2CCCN(Cc3ncon3)C2)c(C)c1 (stereo unspecified) | -3.42% | 2.67% | -0.626% | -0.0167% | -5.36% | -3.65% | 22% | 22.2% | 6.01% | 11.1% | -6.4%
c1coc(-c2noc(CN3CC(n4cccn4)C3)n2)c1 | -5.48% | 7.79% | 3% | -4.91% | 0.49% | 1.05% | 2.18% | 19.4% | 3.81% | 9.41% | -11.1%
CN(C)C(=O)CN1C[C@@H]2CC[C@H](C1)N(C(=O)CCn1cncn1)C2 | -2.58% | 5.41% | -3.51% | 3.26% | -1.16% | -0.952% | 2.76% | -15.8% | 6.88% | 9.76% | -3.62%
Cc1cccc(CN2CCc3c(nc(N4CCCCC4C)[nH]c3=O)C2)n1 (stereo unspecified) | -3.88% | 4.05% | 13% | 7.92% | -3.36% | 0.232% | 9.36% | 13.8% | 7.53% | 9.09% | 2.2%
Cn1ncc2c(=O)[nH]c(CN3CCCC3CC3CCCCC3)nc21 (stereo unspecified) | -1.58% | 21.1% | -3.55% | 4.78% | 3.83% | 0.719% | 6.85% | 17.1% | 6.4% | 25.9% | -8.17%
Cc1occc1C(=O)N1CCC2(CCCN(CC3CCC3)C2=O)C1 (stereo unspecified) | 0.601% | 1.39% | -1.7% | 8.02% | 2.62% | 11% | 13.3% | 13.6% | 6.32% | 10.3% | -2.8%
COc1ccc(CNC(=O)NC2CCN(CC(F)F)CC2)cc1C | -6.96% | 5.41% | -0.551% | 14.3% | 3.23% | 3.72% | 2.15% | -4.85% | 4.3% | 13.6% | -4.89%
CC(=O)Nc1nc(CN2CCOC(Cn3cc(C)cn3)C2)cs1 (stereo unspecified) | -2.79% | 15.6% | 9.13% | -6.5% | 0.0979% | 0.21% | 19.5% | 2.79% | 3.81% | 21.2% | -20.4%
CN1C(=O)CC(c2cnn(C)c2)C12CCN(C(=O)C1CC=CC1)CC2 (stereo unspecified) | -3.3% | -2.7% | 6.7% | 5.51% | -2.25% | -2.23% | 7.2% | -12.6% | -1.08% | -2.56% | 9.24%
